# Test results taken from the supplement of paper PMC10849652.
# The full data set covers some 8,800 targets. This sample favours those with a hit. About 0.5% of all pairs of compound and target were hits. A number with no mark means an inactive call.
# Tests used:
# Assay in all cases: log2 fold change, soluble protein after heating vs DMSO (PISA); higher = thermal stabilisation; K562 lysate, 10 uM; active = over 0.2 and 3.5 SD of the protein, either way, in both replicates (recomputed)
# vemurafenib = compound: CCCS(=O)(=O)Nc1ccc(F)c(C(=O)c2c[nH]c3ncc(-c4ccc(Cl)cc4)cc23)c1F [vemurafenib]
# Summary of the method: (§1)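 Following dounce homogenisation of K562 pellets in PBS pH 7.4 with 1 mM MgCl2, crude extract at 1 mg/mL protein was incubated for 30 min with 10 μM compound. Aliquots were then heated for 3 min over 48°C-58°C and pooled, NP-40 was added to 0.5% at 4°C, and soluble protein was recovered as the supernatant at 21,000xg for 90 min. Channel-sum-equalised TMTpro 16plex LC-MS/MS quantified this protein. Each value, from duplicates, is a log-two fold change in thermal stability relative to solvent controls.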
# [1] = compound: CCCS(=O)(=O)Nc1ccc(F)c(C(=O)c2c[nH]c3ncc(Cl)cc23)c1F
# Summary of the method: as §1
# barasertib = compound: CCN(CCCOc1ccc2c(Nc3cc(CC(=O)Nc4cccc(F)c4)[nH]n3)ncnc2c1)CCOP(=O)(O)O [barasertib]
# Summary of the method: as §1
# [2] = compound: CC[C@@H]1C(=O)N(C)c2cnc(Nc3ccc(C(=O)NC4CCN(C)CC4)cc3OC)nc2N1C1CCCC1
# Summary of the method: as §1
# volasertib = compound: CC[C@@H]1C(=O)N(C)c2cnc(Nc3ccc(C(=O)N[C@H]4CC[C@H](N5CCN(CC6CC6)CC5)CC4)cc3OC)nc2N1C(C)C [volasertib]
# Summary of the method: as §1
# [3] = compound: CCn1c(C(=O)N(C2CC2)C2CC2)cc2c3c(ncn3C)c(Nc3cc(C)n(C)n3)nc21
# Summary of the method: as §1
# [4] = compound: CCn1cc(-c2ccnc3[nH]c(-c4cccc(CN(C)C)c4)cc23)c(-c2ccc(NC(=O)N(C)C)cc2)n1
# Summary of the method: as §1
# [5] = compound: CN1CCC(CNc2ccc3ncc(-c4cccc(OC(F)(F)F)c4)n3n2)CC1
# Summary of the method: as §1
# saracatinib = compound: CN1CCN(CCOc2cc(OC3CCOCC3)c3c(Nc4c(Cl)ccc5c4OCO5)ncnc3c2)CC1 [saracatinib]
# Summary of the method: as §1
# sotrastaurin = compound: CN1CCN(c2nc(C3=C(c4c[nH]c5ccccc45)C(=O)NC3=O)c3ccccc3n2)CC1 [sotrastaurin]
# Summary of the method: as §1
# alvocidib = compound: CN1CC[C@H](c2c(O)cc(O)c3c(=O)cc(-c4ccccc4Cl)oc23)[C@H](O)C1 [alvocidib]
# Summary of the method: as §1
# Tubastatin A = compound: CN1CCc2c(c3ccccc3n2Cc2ccc(C(=O)NO)cc2)C1 [Tubastatin A]
# Summary of the method: as §1
# [6] = compound: CNC(=O)C1=CC=CC=C1NC2=NC(=NC=C2Cl)NC3=C(C=C(C=C3)N4CCOCC4)OC
# Summary of the method: as §1
# defactinib = compound: CNC(=O)c1ccc(Nc2ncc(C(F)(F)F)c(NCc3nccnc3N(C)S(C)(=O)=O)n2)cc1 [defactinib]
# Summary of the method: as §1
# [7] = compound: CNc1nc(-c2ccc3c(N)n[nH]c3c2)cc(N2C[C@@H](C(=O)NC3CCCCC3)CC[C@H]2C)n1
# Summary of the method: as §1
# encorafenib = compound: COC(=O)N[C@@H](C)CNc1nccc(-c2cn(C(C)C)nc2-c2cc(Cl)cc(NS(C)(=O)=O)c2F)n1 [encorafenib]
# Summary of the method: as §1
# [8] = compound: COC(=O)[C@H](CCSC)NC(=O)C1=C(C=C(C=C1)NC[C@H](CS)N)C2=CC=CC=C2
# Summary of the method: as §1
# alisertib = compound: COc1cc(Nc2ncc3c(n2)-c2ccc(Cl)cc2C(c2c(F)cccc2OC)=NC3)ccc1C(=O)O [alisertib]
# Summary of the method: as §1
# [9] = compound: COc1cc2nc(-c3cc(F)ccc3O)nc(N[C@@H]3CNC[C@H]3C(C)(C)O)c2cc1OC
# Summary of the method: as §1
# gefitinib = compound: COc1cc2ncnc(Nc3ccc(F)c(Cl)c3)c2cc1OCCCN1CCOCC1 [gefitinib]
# Summary of the method: as §1
# UniProt P39687, sequence (P39687 whole entry, looked up): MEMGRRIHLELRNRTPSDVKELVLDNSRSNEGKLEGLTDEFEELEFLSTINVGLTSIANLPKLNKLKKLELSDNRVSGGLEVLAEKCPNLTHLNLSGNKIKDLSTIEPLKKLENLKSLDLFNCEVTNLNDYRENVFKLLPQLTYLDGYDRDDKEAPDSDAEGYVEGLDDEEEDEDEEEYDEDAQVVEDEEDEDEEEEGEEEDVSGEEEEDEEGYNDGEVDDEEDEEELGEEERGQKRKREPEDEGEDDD
# UniProt P52895, sequence (P52895 whole entry, looked up): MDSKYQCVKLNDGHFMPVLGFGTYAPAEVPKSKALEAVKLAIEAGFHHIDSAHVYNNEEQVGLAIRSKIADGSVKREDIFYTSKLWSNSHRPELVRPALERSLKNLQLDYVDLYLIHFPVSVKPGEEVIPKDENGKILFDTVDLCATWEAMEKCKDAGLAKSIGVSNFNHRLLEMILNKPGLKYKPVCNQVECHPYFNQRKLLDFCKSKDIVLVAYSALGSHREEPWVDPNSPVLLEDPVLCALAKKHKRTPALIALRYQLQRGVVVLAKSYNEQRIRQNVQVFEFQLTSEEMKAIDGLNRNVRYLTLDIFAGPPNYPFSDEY
# UniProt Q9NQW6, sequence (Q9NQW6 whole entry, looked up): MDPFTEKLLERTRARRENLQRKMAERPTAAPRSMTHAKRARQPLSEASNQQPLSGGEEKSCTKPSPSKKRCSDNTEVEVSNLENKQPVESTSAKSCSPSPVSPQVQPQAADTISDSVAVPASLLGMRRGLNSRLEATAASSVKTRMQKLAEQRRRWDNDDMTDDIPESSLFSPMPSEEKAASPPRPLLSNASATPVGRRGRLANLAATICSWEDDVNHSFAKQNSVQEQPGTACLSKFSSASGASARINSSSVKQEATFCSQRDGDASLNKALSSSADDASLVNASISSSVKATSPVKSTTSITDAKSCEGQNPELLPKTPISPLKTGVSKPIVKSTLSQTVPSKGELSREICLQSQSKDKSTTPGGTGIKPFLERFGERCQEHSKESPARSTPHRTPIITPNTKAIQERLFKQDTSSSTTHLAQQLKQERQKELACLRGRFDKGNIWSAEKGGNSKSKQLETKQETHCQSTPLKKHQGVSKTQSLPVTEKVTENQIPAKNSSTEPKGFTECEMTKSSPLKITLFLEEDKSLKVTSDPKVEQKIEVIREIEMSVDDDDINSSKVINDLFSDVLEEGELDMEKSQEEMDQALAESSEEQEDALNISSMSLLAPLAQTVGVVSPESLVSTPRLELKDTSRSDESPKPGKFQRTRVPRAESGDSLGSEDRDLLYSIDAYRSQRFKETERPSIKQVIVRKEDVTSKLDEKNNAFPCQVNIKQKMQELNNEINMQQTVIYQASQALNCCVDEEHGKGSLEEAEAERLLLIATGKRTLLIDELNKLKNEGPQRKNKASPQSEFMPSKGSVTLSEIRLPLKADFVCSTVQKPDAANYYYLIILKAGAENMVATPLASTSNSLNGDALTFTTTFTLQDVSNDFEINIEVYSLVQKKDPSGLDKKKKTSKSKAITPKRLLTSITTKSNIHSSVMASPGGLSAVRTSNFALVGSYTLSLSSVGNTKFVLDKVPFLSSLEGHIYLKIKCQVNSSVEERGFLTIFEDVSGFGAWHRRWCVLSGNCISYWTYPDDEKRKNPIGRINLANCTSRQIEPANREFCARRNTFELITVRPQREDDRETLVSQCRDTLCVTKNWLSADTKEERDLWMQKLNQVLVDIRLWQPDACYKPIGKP
# UniProt P17707, sequence (P17707 whole entry, looked up): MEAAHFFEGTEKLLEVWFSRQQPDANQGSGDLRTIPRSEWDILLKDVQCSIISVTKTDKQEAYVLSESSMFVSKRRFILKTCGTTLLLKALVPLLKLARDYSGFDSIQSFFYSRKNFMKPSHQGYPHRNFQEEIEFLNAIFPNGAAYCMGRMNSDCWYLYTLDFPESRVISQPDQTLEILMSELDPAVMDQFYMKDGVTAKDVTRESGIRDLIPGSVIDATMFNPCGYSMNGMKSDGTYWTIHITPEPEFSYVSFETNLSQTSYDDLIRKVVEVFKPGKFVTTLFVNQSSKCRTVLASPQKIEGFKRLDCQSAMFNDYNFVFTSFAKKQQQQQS
# UniProt P27695, sequence (P27695 whole entry, looked up): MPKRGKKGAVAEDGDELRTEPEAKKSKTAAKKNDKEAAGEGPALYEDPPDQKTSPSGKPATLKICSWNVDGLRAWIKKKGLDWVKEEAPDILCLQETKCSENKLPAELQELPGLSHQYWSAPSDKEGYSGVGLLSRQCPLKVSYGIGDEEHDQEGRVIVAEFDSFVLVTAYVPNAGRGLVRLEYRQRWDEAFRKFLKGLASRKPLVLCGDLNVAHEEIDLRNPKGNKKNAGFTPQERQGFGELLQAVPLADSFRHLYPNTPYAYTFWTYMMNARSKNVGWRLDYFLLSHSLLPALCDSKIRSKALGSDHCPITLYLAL
# UniProt O75843, sequence (O75843 whole entry, looked up): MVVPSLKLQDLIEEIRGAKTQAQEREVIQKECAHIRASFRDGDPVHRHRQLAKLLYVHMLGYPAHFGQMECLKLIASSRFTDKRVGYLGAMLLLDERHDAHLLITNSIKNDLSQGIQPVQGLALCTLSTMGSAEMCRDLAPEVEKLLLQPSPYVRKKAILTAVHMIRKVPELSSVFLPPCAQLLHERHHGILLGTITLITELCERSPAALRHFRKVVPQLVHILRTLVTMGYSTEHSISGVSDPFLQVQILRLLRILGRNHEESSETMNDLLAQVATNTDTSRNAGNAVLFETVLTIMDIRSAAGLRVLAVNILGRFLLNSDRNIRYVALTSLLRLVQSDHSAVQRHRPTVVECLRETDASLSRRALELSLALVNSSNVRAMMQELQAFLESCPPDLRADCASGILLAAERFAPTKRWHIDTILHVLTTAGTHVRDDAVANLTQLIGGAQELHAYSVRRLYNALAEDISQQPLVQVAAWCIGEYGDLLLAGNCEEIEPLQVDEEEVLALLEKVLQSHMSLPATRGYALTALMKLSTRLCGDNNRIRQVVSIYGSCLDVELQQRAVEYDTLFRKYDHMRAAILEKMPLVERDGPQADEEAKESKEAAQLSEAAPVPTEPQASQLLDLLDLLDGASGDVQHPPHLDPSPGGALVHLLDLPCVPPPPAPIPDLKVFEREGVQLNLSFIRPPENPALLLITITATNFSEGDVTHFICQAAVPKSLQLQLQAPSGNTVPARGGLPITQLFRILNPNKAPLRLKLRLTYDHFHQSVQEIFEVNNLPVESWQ
# UniProt Q92974, sequence (Q92974 whole entry, looked up): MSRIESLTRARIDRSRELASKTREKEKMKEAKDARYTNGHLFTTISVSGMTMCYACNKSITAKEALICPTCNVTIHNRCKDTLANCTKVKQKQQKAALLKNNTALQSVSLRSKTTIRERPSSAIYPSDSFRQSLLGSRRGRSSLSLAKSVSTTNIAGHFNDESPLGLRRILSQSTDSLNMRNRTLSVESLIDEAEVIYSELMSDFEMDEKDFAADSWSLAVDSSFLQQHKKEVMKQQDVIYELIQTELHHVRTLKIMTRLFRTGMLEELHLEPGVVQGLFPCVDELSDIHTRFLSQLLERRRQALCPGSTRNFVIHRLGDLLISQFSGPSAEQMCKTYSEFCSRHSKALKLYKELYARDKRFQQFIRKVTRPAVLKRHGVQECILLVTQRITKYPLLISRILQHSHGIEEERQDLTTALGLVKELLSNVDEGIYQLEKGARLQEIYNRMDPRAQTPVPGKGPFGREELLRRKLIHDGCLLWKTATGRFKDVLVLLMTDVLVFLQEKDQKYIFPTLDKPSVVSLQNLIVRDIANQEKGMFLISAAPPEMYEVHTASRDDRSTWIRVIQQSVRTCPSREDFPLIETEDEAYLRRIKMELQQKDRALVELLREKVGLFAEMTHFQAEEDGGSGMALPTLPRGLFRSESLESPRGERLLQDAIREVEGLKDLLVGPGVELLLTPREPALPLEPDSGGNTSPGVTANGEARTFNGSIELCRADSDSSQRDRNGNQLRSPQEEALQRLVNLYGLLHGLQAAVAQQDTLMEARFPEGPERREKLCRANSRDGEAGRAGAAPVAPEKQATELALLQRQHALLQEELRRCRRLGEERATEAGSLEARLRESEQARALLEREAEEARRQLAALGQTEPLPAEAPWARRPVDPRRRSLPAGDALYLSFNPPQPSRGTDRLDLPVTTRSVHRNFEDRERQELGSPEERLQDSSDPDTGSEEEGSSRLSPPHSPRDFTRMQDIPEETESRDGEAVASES
# UniProt Q9UG63, sequence (Q9UG63 whole entry, looked up): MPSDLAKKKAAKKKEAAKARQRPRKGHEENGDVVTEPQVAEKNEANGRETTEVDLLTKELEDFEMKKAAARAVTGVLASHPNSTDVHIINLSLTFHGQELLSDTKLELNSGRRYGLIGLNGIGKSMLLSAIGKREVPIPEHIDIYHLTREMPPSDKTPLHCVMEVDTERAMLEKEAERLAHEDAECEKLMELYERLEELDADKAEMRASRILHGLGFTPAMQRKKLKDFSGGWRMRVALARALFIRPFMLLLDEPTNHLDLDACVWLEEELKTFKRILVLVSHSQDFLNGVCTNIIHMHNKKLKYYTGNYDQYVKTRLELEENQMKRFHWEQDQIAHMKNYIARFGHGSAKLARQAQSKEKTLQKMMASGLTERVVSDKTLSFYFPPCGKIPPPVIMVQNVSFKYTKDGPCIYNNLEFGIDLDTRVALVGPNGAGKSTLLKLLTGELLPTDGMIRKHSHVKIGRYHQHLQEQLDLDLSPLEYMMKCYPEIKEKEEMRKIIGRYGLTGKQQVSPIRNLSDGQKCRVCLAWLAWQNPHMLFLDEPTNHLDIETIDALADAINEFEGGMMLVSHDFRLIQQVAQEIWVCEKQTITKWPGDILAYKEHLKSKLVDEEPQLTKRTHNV
Target,log2 fold change (vemurafenib),log2 fold change [1],log2 fold change (barasertib),log2 fold change [2],log2 fold change (volasertib),log2 fold change [3],log2 fold change [4],log2 fold change [5],log2 fold change (saracatinib),log2 fold change (sotrastaurin),log2 fold change (alvocidib),log2 fold change (Tubastatin A),log2 fold change [6],log2 fold change (defactinib),log2 fold change [7],log2 fold change (encorafenib),log2 fold change [8],log2 fold change (alisertib),log2 fold change [9],log2 fold change (gefitinib)
AP1G2 (UniProt O75843),-0.057,0.044,0.011,-0.014,-0.053,-0.003,-0.007,0.032,-0.032,0.022,0.04,-0.099,0.068,-0.006,0.036,-0.03,-0.015,0.037,0.056,0.03
ANLN (UniProt Q9NQW6),-0.012,0.019,0.003,0.01,-0.014,-0.035,-0.067,-0.014,0.002,0.009,-0.037,-0.196,0.058,0.012,0.011,0.036,0.102,0.051,0.004,0.03
AMD1 (UniProt P17707),0.096,-0.01,0.064,0.036,-0.014,0.117,-0.129,0.127,0.013,-0.002,-0.039,-0.084,0.071,-0.003,0.008,-0.08,-0.107,0.027,0.261,0.041
APEX1 (UniProt P27695),0.019,0.017,-0.027,-0.03,-0.004,0.043,0.37 (active),-0.07,-0.001,0.009,0.13,-0.07,0.006,0.023,0.038,-0.024,0.076,0,-0.019,-0.064
ARHGEF2 (UniProt Q92974),-0.006,0.013,-0.002,0,-0.026,-0.021,-0.02,-0.003,0.009,0.027,-0.009,-0.081,0.047,-0.004,0.058,0.07,0.071,0.018,-0.005,0.007
ABCF2 isoform 2 (UniProt Q9UG63),0.017,0.002,-0.014,-0.072,-0.045,0.026,-0.008,-0.026,0,0.036,0.004,-0.169,-0.001,-0.039,0.005,-0.005,0.08,0.014,0.025,-0.02
AKR1C2 (UniProt P52895),0.001,0.018,-0.008,0.008,-0.018,-0.043,-0.369 (active),0.148,0.062,0.006,-0.06,0.061,-0.021,-0.05,-0.151,-0.012,0.018,0.002,0.004,-0.082
ANP32A (UniProt P39687),-0.025,0.052,-0.007,-0.011,0.006,-0.008,-0.085,0.062,-0.033,-0.002,-0.039,0.027,-0.006,0.016,-0.056,-0.024,-0.048,0.018,-0.014,-0.007
AGPS (UniProt O00116),0.028,0.008,-0.021,0.06,0.011,0.025,-0.082,0.012,-0.009,-0.016,-0.011,0.039,-0.046,-0.003,0.011,-0.005,-0.125,0.035,-0.03,-0.002
ARHGEF1 (UniProt M0QZR4),0.014,0.004,0.023,-0.025,-0.041,0.014,-0.08,0.013,0.009,0.018,0.011,-0.085,0.016,-0.005,-0.016,0.022,0.063,0.001,-0.01,-0.014
